Screening results as filed in PubChem.
VDR inh – vitamin D3 receptor (human) inhibition; Potency, µM, without a hit: max response, negative = inhibition, most hits filed as inhibitors; AID 504847; VDR-SRC2-3 peptide fluorescence polarization, 2 h; 0.93% of 400,000 active; P11473; further: on the % scale 0 is the no-effect control and ±100 the full control effect
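Reagent solutions, kept cold and dark, are dispensed first; compounds are then pinned in at 23 nl, plates briefly spun, and incubated 2 h at ambient temperature. Inhibition of VDR–SRC2-3 peptide binding is read by fluorescence polarization.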
G9a inh – G9a (human) methyltransferase inhibition. G9a H3K9 monomethylation, AlphaScreen, 2 h. Potency, µM (highest dose often 102 µM), without a hit: at the top dose activity, negative = inhibition, most hits filed as inhibitors. 8.8% of 350,000 active. AID 504332; further: on the % scale 0 is the no-effect control and ±100 the full control effect; nearly all actives have a fitted effect of over 75% in size
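Using a bead-based AlphaScreen, monomethylated H3K9 product from 2 h room-temperature reactions (G9a 20 nM, peptide 500 nM, SAM 20 uM) was detected with 0.5 ug/mL rabbit anti-H3K9me1 antibody.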
ALOX12 inh – inhibitors of human 12S-lipoxygenase ALOX12; P18054; purified 12hLO, xylenol orange hydroperoxide absorbance; Potency, µM (titrated, usually from 108 µM), without a hit: top-dose activity change, negative = inhibition, hits mostly inhibitors; 1.1% of 580,000 active; AID 1671190; further: on the % scale 0 is the no-effect control and ±100 the full control effect
Target sequence (P18054 whole entry, looked up): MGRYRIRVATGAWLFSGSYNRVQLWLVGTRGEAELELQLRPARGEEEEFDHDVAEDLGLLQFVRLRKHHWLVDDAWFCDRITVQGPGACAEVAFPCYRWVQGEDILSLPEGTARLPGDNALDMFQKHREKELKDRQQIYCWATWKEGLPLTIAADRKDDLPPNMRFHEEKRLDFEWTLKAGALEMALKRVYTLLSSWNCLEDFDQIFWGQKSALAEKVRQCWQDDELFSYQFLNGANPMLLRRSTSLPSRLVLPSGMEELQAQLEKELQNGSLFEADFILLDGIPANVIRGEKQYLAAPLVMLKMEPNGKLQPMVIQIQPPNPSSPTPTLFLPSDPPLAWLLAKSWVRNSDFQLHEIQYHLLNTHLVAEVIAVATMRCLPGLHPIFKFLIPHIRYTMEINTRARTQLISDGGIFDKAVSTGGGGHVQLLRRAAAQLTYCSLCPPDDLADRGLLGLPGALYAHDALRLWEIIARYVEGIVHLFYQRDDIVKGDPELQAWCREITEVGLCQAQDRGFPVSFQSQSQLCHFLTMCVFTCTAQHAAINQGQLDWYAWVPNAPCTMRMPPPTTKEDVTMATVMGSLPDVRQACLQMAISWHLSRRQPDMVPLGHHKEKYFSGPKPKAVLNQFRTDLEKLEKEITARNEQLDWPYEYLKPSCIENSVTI
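Hydroperoxide product was detected by ferrous iron/xylenol orange as the 573 to 405 nm absorbance ratio. Arachidonic acid at 40 uM (final) was turned over for 30 min at room temperature by 150 nM human 12hLO, pH 7.0 Hepes buffer, after 15 min compound preincubation.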
Sfp inh – Sfp phosphopantetheinyl transferase inhibition; Q9F4F7; 3.5% of 310,000 active; Potency, µM, inactives show largest response in the series, negative = inhibition, most hits filed as inhibitors; Biochemical Sfp PPTase activity, qHTS;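 further: the enzyme is Sfp with the accession as filed and its product quenches rhodamine fluorescence; 0% = enzyme reaction without inhibitor and -100% = no enzyme wells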
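Reaction rates are the 30-min fluorescence difference (ex 525, em 598 nm) in wells containing 15 nM Sfp, 5 uM rhodamine-CoA and 12.5 uM BHQ-2-YbbR at pH 7.6 with 10 mM MgCl2.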
Glioma ERSR ind – inducers of ER stress response in human glioma cells. U87-MG GRP78 promoter luciferase reporter, 16 h. Potency, µM, inactives show at the top dose activation, most hits filed as activators. 0.02% of 420,000 active; further: series mostly up to about 76 µM; % of control where 0% means no effect; nearly all actives have a fitted effect of over 35% in size
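ERSR induction read as luciferase luminescence (Bright-Glo, 10 min at room temperature) in stably transfected human U87-MG glioma cells exposed to compounds for 16 h, using GRP78 as sensor.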
Active calls of the source: *; ? = inconclusive; nt = no result given; [ ] = dose if it differs, or a comment. Many of the other results were omitted from the sample, so hits are more common in it than they were. The call rests on the fitted dose curve; in most records, active means well fitted curve in the direction sought with a large enough effect; inconclusive means small, poorly fitted or top-dose-only effect, or another doubt; inactive means no such curve, though single readings can be large; an effect the other way counts as inactive or inconclusive. Potency means the concentration at half of the fitted maximal effect.

SMILES	VDR inh	G9a inh	ALOX12 inh	Sfp inh	Glioma ERSR ind
Cc1ccccc1-n1nnnc1C1(NC2CCCCC2)CCCC1	nt	nt	4%	nt	nt
CONC(=O)C(NC(=O)c1ccc(Cl)cc1Cl)C(C)C (stereo unspecified)	nt	nt	27%	nt	nt
Cc1ccccc1NC(=O)C(C)Sc1ncnc2ccccc12 (stereo unspecified)	nt	nt	23%	nt	nt
CC(=O)N(C)c1ccc(NS(=O)(=O)Cc2ccccc2)cc1	-8%	56µM*	-3%	-12%	-1%
CCC1Sc2ccc(S(=O)(=O)N3CCN(c4ccccc4)CC3)cc2NC1=O (stereo unspecified)	?	18µM*	-4%	14%	3%
CCCNC(=O)c1ccccc1OCc1ccc(Cl)cc1	nt	nt	16%	nt	nt
CC(C)c1nc(OCC(=O)NCc2ccccc2)c(C#N)c2c1CCCC2	nt	nt	1%	nt	nt
COc1ccccc1/C=C1/C(=O)ON=C1C	50µM*	-34%[12.7 µM]	?	-28%	-4%
CN(C)c1ccc(NC(=O)c2cccc(N3C(=O)C4C5C=CC(C5)C4C3=O)c2)cc1 (stereo unspecified)	?	10µM*	?	14%	-3%
O=C(NCc1ccccc1)NC(=O)c1ccc(Cl)cc1	-6%	nt	212%	nt	9%
COc1cccc(NC(=O)CSc2nc3ccccc3c(=O)n2-c2ncn[nH]2)c1	nt	nt	12%	nt	nt
CN1/C(=C/c2cccc[n+]2C)Sc2ccccc21	-1%	25µM*	0%	-16%	2%
Cc1ccsc1C(=O)N(Cc1ccccn1)C1CC1	nt	nt	28%	nt	nt
CCn1cnnc1-c1cccc(NC(=O)Cc2ccc(F)cc2)c1	nt	nt	-6%	nt	nt
CCn1c(-c2cccn(Cc3ccc(Cl)cc3Cl)c2=O)n[nH]c1=S	-2%	8.9µM*	-3%	-21%	-2%
O=C(COC(=O)c1ccc(Cl)nc1)Nc1ccc(N2CCOCC2)cc1	-12%	56µM*	?	nt	-4%
CC(Nc1nc(-c2ccc(F)cc2)cs1)c1nc2cc(Cl)c(Cl)cc2n1CCCO (stereo unspecified)	-12%	nt	-14%	nt	-5%
Nc1cc(=O)[nH]c(SCC(=O)Nc2nc3ccc([N+](=O)[O-])cc3s2)n1	nt	40µM*	nt	-18%	nt
OCC1CN(c2ncccn2)CC12CCN(Cc1cc(Cl)ccc1F)CC2 (stereo unspecified)	nt	nt	-5%	nt	nt
Cc1cc(NC(=O)CN2C(=O)NC3(CCCCC3)C2=O)ccc1N1CCCC1	-18%	8.9µM*	-12%	nt	-6%
CCOc1c(Cl)cc(CNc2ccc3[nH]c(=O)[nH]c3c2)cc1OC	6%	3.5µM*	-26%	nt	-5%
CC(=O)c1cccc(OCc2cc(C(=O)N3C[C@H]4CC[C@H]3C4)no2)c1	6%	30%	3%	3%	-2%
CCOC(=O)c1c(NC(=O)Cc2cccs2)sc2c1CCCC2	-11%	12%	1%	32µM*	-5%
O=C(NCc1ccnc2[nH]ccc12)c1cccc(Br)c1	nt	nt	-1%[176 µM]	nt	nt
Cc1ccccc1NC(=O)c1nc(S(=O)(=O)Cc2ccccc2F)ncc1Cl	nt	nt	nt	nt	-11%
SMILES	VDR inh	G9a inh	ALOX12 inh	Sfp inh	Glioma ERSR ind
CCOc1ccc(Oc2ccc(Cl)cc2N)cc1	-33%	50µM*	-3%	5%	0%
Cc1cccc2cc(C#N)c(SCC(=O)NNC(=O)Cc3ccccc3)nc12	10%	18%	0%	-23%	-4%
CCc1cccc(NC(=O)c2ncoc2-c2cccc(Cl)c2)c1	nt	nt	-33%	nt	nt
O=[N+]([O-])c1ccc(S(=O)(=O)N/N=C/c2ccsc2)cc1	-8%	45µM*	?	4%	-4%
CN1CCc2c(sc3nc(SCC(=O)NCc4ccco4)n(-c4ccccc4)c(=O)c23)C1	?	45µM*	78%	0%	1%
COC(=O)c1sccc1NC(=S)N1CCC(C(N)=O)CC1	2%	-49%	-15%	79µM*	-2%
CCCCNCCCOc1cccc(Cl)c1	1%	24%[12.7 µM]	-32%	9%	-4%
S=c1[nH]c2ccc(Cc3ccc4[nH]c(=S)[nH]c4c3)cc2[nH]1	-13%	0.28µM*	45µM*	28µM*	-4%
Cc1nc(Cc2nnc(SCC(=O)N3CCN(c4ccc(O)cc4)CC3)o2)cs1	-1%	4%[12.7 µM]	-9%	nt	-5%
Cc1ccc(S(=O)(=O)NC(C)(C)C)cc1C(=O)NCc1coc(-c2cccs2)n1	nt	nt	-4%	nt	nt
Cc1nc2sc(C)c(C)c2c(=O)o1	17%	?	-17%	20µM*	-1%
Cc1ccc(CNC(=O)c2cn(C3CCCC3)c(=O)c3c2c2ccccc2n3C)o1	nt	11µM*	nt	1.4µM*	nt
Cc1cc(C)c(OCC(=O)Nc2ccc(S(=O)(=O)N3CCCC3)cc2)c(C)c1	11%	50µM*	?	nt	0%
Cc1cccc(NC(=O)c2cccc(C(=O)Nc3cccc(C)c3)n2)c1	-25%	nt	?	nt	-2%
Cc1ccc(CNC(=O)CCNS(=O)(=O)c2c(C)[nH]c(C)c2C(=O)N2CCCC2)cc1	nt	nt	16%	nt	nt
COc1ccc(NC(=O)O[C@@H]2CC[C@]3(C)C(CC[C@@H](O)[C@H]3CC(=O)NCc3ccccc3OC)[C@]2(C)CO)cc1 (stereo partly specified)	nt	nt	-16%	nt	nt
Cc1nnc(N2C(=O)c3cccc4c([N+](=O)[O-])ccc(c34)C2=O)s1	-18%	50µM*	?	-19%	-13%
C=CCOc1c(Br)cc(CNc2ccc(NC(=O)C(C)C)c(OC)c2)cc1OCC	-13%	6.3µM*	4%	?	1%
CN(C)/C=C1\C(=O)ON=C1c1ccccc1	-18%	?	-4%	10%	1%
CC(=O)Nc1ccc(I)c(C)n1	nt	nt	3%	nt	nt
CCNc1cc(N2CCC(CCC(=O)N3CCCN(c4ncccn4)CC3)CC2)ncn1	nt	nt	15%	nt	nt
CN1CCN(C(=S)C(=O)Nc2ccccc2)CC1	-9%	36%[12.7 µM]	0%	50µM*	3%
COc1ccc(S(=O)(=O)Nc2ccc(O)c(Sc3ncn[nH]3)c2)cc1	9%	13µM*	?	-6%	-2%
Clc1ccccc1-c1ccc2ncnc(N3CCNCC3)c2c1	?	-5%[0.501 µM]	?	6%	0%
Cc1cc(=O)n2c(C(=O)Nc3ccc(F)c(Cl)c3)c(C(=O)Nc3cccc(C)c3C)sc2n1	-12%	11µM*	?	nt	3%
Cc1c(-c2ccc(F)cc2)[nH]c2ccc(CNC(=O)CCN3CCCO3)cc12	nt	nt	35%	nt	nt
COc1ccc(CCC(=O)N2CC(C)OC(C)C2)cc1 (stereo unspecified)	-4%	6%[59 µM]	9%	3%	-1%
CC(C)Oc1ccc(C(=O)O)cc1	-12%	13%[2.33 µM]	-30%	11%	-7%
